# Reference: the supplement of paper PMC10338343
# ± gives the standard deviation. Over roughly 8,200 sequences, “pre-steady-state target cleavage rate” has its median near 0.024; the highest 2% begin near 1.3. Shown is part of a subset that was picked to be rich in the highest values.
# Test system: MIWI (PIWIL1) piRISC loaded with L1MC piRNA (30 nt)
# Experiment: pre-steady-state target cleavage rate (min^-1); MIWI and MILI are mouse PIWI proteins and EfPiwi is from a freshwater sponge; tags in brackets are library labels; higher = faster piRNA-guided slicing of the target
# Conditions: guide: L1MC piRNA 5'p-UAACUAAAUACUAUGCAAGCUGUAGGUCCU
# How it was run: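 A transcribed, DNA-blocked target RNA library […] was incubated at 33 °C for 0–8 or 0–960 min with 1 nM active affinity-purified piRISC carrying one synthetic guide, in HEPES–potassium acetate buffer with or without 500 nM GTSF1 partner protein. Uncleaved targets were then sequenced and normalised to depth and to weakly complementary targets. Data from three trials were pooled, with k3 capped at 0.0001 min^-1, and a burst-and-steady-state fit yielded the pre-steady-state cleavage rate.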
# [1] = auxiliary factor: 500 nM mouse GTSF1
# [2] = auxiliary factor: none (no GTSF1)
# 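Also: 1 nM active piRISC with 0.1 nM target library at 33 °C single turnover.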
Sequence,pre-steady-state target cleavage rate [1],pre-steady-state target cleavage rate [2]
UCCUGGAACAGCUUGCAUAGUUAUUAGUUA,0.113 ± 0.015,0.015 ± 0.0044
UCAACCUACAGCUUGCAUAGUAUUUAGUUA,1.43 ± 0.04,0.0646 ± 0.011
UCCUGGAACAGCUUGCAUAGUAUUAUGUUA,0.169 ± 0.023,0.013 ± 0.0044
UCGAGCUACAGCUUGGAUAGUAUUUAGUUA,1.11 ± 0.086,0.0477 ± 0.0076
AGGACCAACAGCUAGCAUAGUAUUUAGUUA,1.08 ± 0.052,0.038 ± 0.01
UCCUGGAACAGGUUGCAUAGUAUUUACUUA,0.164 ± 0.023,0.0109 ± 0.0022
UCCUGGAACAGCUUGCAUAGUAUUUAGUAA,0.685 ± 0.046,0.0337 ± 0.0083
UCCUCCAACAGCUUGCUUAGUAUUUAGUUA,1.28 ± 0.054,0.0363 ± 0.0081
UCCUGGAUCAGCAUGCAUAGUAUUUUGUUA,0.517 ± 0.03,0.00866 ± 0.003
AGGACCUACAGCUUCGCAUAGUAUUUAGUUA,1.27 ± 0.071,0.0296 ± 0.0087
UCCUGGUACACCUAGCAUAGUAUUUAGUUA,0.278 ± 0.063,0.00414 ± 0.0028
UCCACCUACAGCUCUGCAUAGUAUUUAGUUA,0.862 ± 0.063,0.0214 ± 0.0048
AGCUCCUACAGCUUGCAUAGUAUUUAGUUA,1.37 ± 0.053,0.0847 ± 0.013
UCGACCUACCGCUUGCAUAGUAUUUAGUUA,1.64 ± 0.069,0.0745 ± 0.015
UCGUCGUACAGCUUGCAUAGUAUUUAGUUA,1.31 ± 0.067,0.0685 ± 0.012
UCCUGGAUGAGCUUGCAUAGUAUAUACAAA,0.00918 ± 0.0054,
UCCUCGUACAGCUUGCUUAGUAUUUAGUUA,1.51 ± 0.069,0.0419 ± 0.0089
UCGACCUACAGCUUGCAUAGUAUUGAGUUA,0.499 ± 0.042,0.0477 ± 0.0089
UCCUGCUACAGCUUGCAAACUAUUUAGUUA,0.363 ± 0.027,0.00719 ± 0.0031
UCGACCUACAGCUUGCAGAGUAUUUAGUUA,1.05 ± 0.066,0.0315 ± 0.0073
UCCACCUACAGCUUGCAUAGUAUUCUAGUUA,0.633 ± 0.067,0.0214 ± 0.0052

Sequence,pre-steady-state target cleavage rate [1],pre-steady-state target cleavage rate [2]
UGGACCUACAGCAAGCAUAGUAUUUAGUUA,1.34 ± 0.1,0.00929 ± 0.0027
UCCUGGAUCAGCUUGAUAGUAUUUAGUUA,0.0664 ± 0.007,0.00393 ± 0.0017
UCCUGGAUGUGCUUGCAAAGUUUUUAGUUA,0.00751 ± 0.0037,0.00575 ± 0.002
UGGACCUACAGCUACCAUAGUAUUUAGUUA,0.493 ± 0.043,0.00241 ± 0.0021
AGGACCUAGAGCUUGCAAAGUAUUUAGUUA,1.17 ± 0.054,0.0284 ± 0.0069
UGGACCUACAGCUUGCAUAGUAUUUACUUA,0.24 ± 0.021,0.0361 ± 0.0058
UCCUGGAUGUGCUUGCAUAGUAUUUAGGUUA,0.191 ± 0.02,0.0232 ± 0.0058
AGGACCUACUGCUUGCAAAGUAUUUAGUUA,1.11 ± 0.057,0.0455 ± 0.0095
UCCUGCUACAGCUUGCAUAGUAAUUUCAAA,0.278 ± 0.074,
UCCUCCUACUGCUUGCUUAGUAUUUAGUUA,1.06 ± 0.04,0.03 ± 0.0053
UGGACCUAGCAGCUUGCAUAGUAUUUAGUUA,1.59 ± 0.13,0.0734 ± 0.014
AGGACCUACAGCUAGCAUAGUAAUUAGUUA,0.745 ± 0.06,0.0091 ± 0.0021
UCCUGGAUGUGCUUGGAUAGUAUAUAGUUA,0.0799 ± 0.017,0.0106 ± 0.0049
UCGACCAACAGGUUGCAUAGUAUUUAGUUA,1.16 ± 0.049,0.0326 ± 0.006
UCCUCCUACAGGAUGCAUAGUAUUUACAAA,0.253 ± 0.041,
UCCUGGAUCAGCUUUGCAUAGUAUUUAGUUA,1.05 ± 0.053,0.0153 ± 0.004
UGGUGCUACAGCUUGCAUAGUAUUUAGUUA,0.988 ± 0.079,0.0764 ± 0.017
UCGACCUACAGCUUGCAUAGUAUUUAGUA,0.778 ± 0.039,0.0159 ± 0.0051
UCGACCUACACCUUGCAUAGUAUUUACUUA,0.254 ± 0.034,0.0244 ± 0.0036
UCCUGGAACAGCUAGCAUAGUAUUUAGUUA,0.836 ± 0.027,0.022 ± 0.0049
UGGACCUAAGCUUGCAUAGUAUUUAGUUA,1.27 ± 0.083,0.0446 ± 0.012

Sequence,pre-steady-state target cleavage rate [1],pre-steady-state target cleavage rate [2]
UCGACCCACAGCUUGCAUAGUAUUUAGUUA,1.19 ± 0.044,0.0644 ± 0.011
AGGACGUACAGCUUGGAUAGUAUUUAGUUA,1.36 ± 0.067,0.0579 ± 0.0083
UCCUGCAACAGCAUGCAUAGUAUUUAGUUA,1.36 ± 0.087,0.0331 ± 0.0088
UCCAGCAACAGCUUGCAUAGUAUUUAGUUA,1.19 ± 0.049,0.0797 ± 0.014
UCCACCUACAGCCUGCAUAGUAUUUAGUUA,1.15 ± 0.033,0.0634 ± 0.01
AGGACCUACAGCUGCAUAGUAUUUAGUUA,1.15 ± 0.068,0.0107 ± 0.0029
UCCACCUAGUCCUUGCAUAGUAUUUAGUAA,0.142 ± 0.021,0.00921 ± 0.0015
UCCUGGAUGAGCUUGCAUAGUAUUAUGAAA,0.0112 ± 0.0054,
UGAGACCUACAGCUUGCAUAGUAUUUAGUUA,1.49 ± 0.1,0.0826 ± 0.015
UGGACCAUGAGCUUGCAUAGUAUUUAGUAA,0.675 ± 0.045,0.0285 ± 0.0075
UCCUGGAACAGCUUGGAUAGUAUUUACUUA,0.0518 ± 0.0087,0.0182 ± 0.0036
UCCUCCUACAGCUUGCAUAGUAUUUAGUUC [g2:g26:cont:t1C],1.09 ± 0.039,0.0511 ± 0.011
UCCUGGAUCAGCUUGUAUAGUAUUUAGUUA,1.64 ± 0.1,0.0468 ± 0.012
UCCUGCUACAGCUACCAUAGUAUUUAGUUA,0.337 ± 0.032,
UCCUGGAACAGGUAGCAUAGUAUUUAGUUA,0.266 ± 0.026,0.00407 ± 0.0017
AGGACCUACAGCUUGCAUACUUUUUAGUUA,0.0575 ± 0.011,0.00783 ± 0.0023
UCGACCUACAGGUUGCAUACUAUUUAGUUA,0.273 ± 0.018,0.0207 ± 0.004
UCCAGCUACAGCUUGCUUAGUAUUUAGUUA,0.78 ± 0.039,0.0235 ± 0.004
AGGACCUACAGUUUGCAUAGUAUUUAGUUA,1.25 ± 0.073,0.0653 ± 0.0093
